The values that follow come from PubChem BioAssay AID488890 (Southern Research Specialized Biocontainment Screening …, 2010).

The whole screen tested about 320,000 compounds, of which about 1,300 (0.41%) were called active. Inconclusive results (about 3%) are left out. How the calls were made is not given here. Only a sample is shown. Results with a measured potency or affinity are listed apart.

Broadly, the inhibition is the relative decrease from the control value, in per cent.

The test can be described thus: growth inhibition of non-replicating M. tuberculosis (AID 488890).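 Further: plate controls were DMSO cells for no effect and high antibiotic wells for full effect.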 As to conditions: Mycobacterium tuberculosis non-replicating, at 25 µM, stronger effect = higher value.
In the case of `Cc1ccc(N(C(=O)CS(=O)CC(=O)Nc2ccc(F)cc2)C(C)C(=O)NC(C)(C)C)cc1` (stereo unspecified), the inhibition was -2.13%.
The figure for `CC1CCCCN1S(=O)(=O)c1ccc([N+](=O)[O-])cc1` (stereo unspecified) is -4.65%; for `Cc1ccc(NC(=O)COC(=O)Cn2c(C)csc2=O)cc1` it is 7.46%.
With `COCCn1c(C)cc(C(=O)COC(=O)c2cccc(O)c2)c1C` the figure was -6.95%; with `COCCn1c(C)cc(C(=O)COC(=O)c2ccc(S(=O)(=O)N(C)C)cc2)c1C`, -12.9%; with `COc1ccc([N+](=O)[O-])cc1NC(=O)c1cncc(Br)c1`, 36.5%.
With `CCOCCCNC(=O)C(c1ccccc1)N(Cc1ccc2c(c1)OCO2)C(=O)c1ccccc1O` (stereo unspecified) the figure was 4.13%.
As to `Cc1cccc(C(=O)Nc2cccc(OCC(=O)O)c2)c1`, the inhibition was -11.3%.
With `Cc1cccc(C(=O)Nc2cccc(OC(=O)c3cccc(C)c3)c2)c1` the figure was 51.4%.
Consider `O=C(O)COc1cccc(NC(=O)c2ccccc2)c1`, for which the inhibition was -6.49%.
The figure for `COC(=O)COc1cccc(NC(=O)c2cc(OC)cc(OC)c2)c1` is 58.8%.
With `Cc1cccc(N(C(=O)c2snc(C(N)=O)c2N)C(C(=O)NCc2ccccc2)c2ccncc2)c1` (stereo unspecified) the figure was 11.8%.
Take `O=C(COc1ccc(-n2cnnn2)cc1)Nc1cccc(Cl)c1Cl`: the inhibition was 5.43%.
In the case of `Cc1nnc(N/N=C/c2ccccc2C(F)(F)F)n1N`, the inhibition is 3.91%.
With `Cc1cc(Cl)nc(Cl)c1C(=O)NCCc1ccccc1` the figure was 5.34%; with `CC(C)Cc1nnc(NC(=O)CCC(=O)Nc2ccc(Cl)cc2)s1`, 12.6%.
With `CCc1nnc(NC(=O)CCS(=O)(=O)c2ccc(C)cc2)s1`, the inhibition stood at 77.7%.
Take `C=CCOC(=O)/C(=C\c1ccccc1)NC(=O)c1ccco1`: the inhibition is -12.7%.
For `C[C@H](NC(=O)c1nc[nH]c1C(=O)N1CCN(C(=O)OC(C)(C)C)CC1)C(=O)OC(C)(C)C`, the inhibition was -4.48%.
The figure for `COc1ccc(OCCCN2CCc3ccccc3C2)cc1` is 46.6%.
The figure for `O=[N+]([O-])c1ccc(OCCCCN2CCc3ccccc3C2)cc1` is 57.5%; for `Cc1ccc2nc(N=C(N)N)nc(C)c2c1` it is 30.9%; for `Cc1ccc2nc(/N=C(\N)NC(=O)N3c4ccccc4Sc4ccccc43)nc(C)c2c1` it is 10.2%.
As for `Cc1nc(/N=C(\N)NC(=O)c2ccccc2)nc2ccccc12`, the inhibition is -4.45%.
With `Cc1cc2nc(/N=C(\N)NC(=O)N3c4ccccc4Sc4ccccc43)nc(C)c2cc1C` the figure was -20.4%.
With `Cc1ccccc1Cn1cc(S(=O)(=O)c2ccc(C(C)C)cc2)c(=O)c2cc3c(cc21)OCO3`, the inhibition came to 11.4%.
The figure for `Cc1ccc(S(=O)(=O)NC(CCc2ccccc2)CC(=O)C(C)(C)C)cc1` (stereo unspecified) is 0.24%.
With `CCOC(=O)CN1C2=NCCCN2c2ccccc21` the figure was 15.4%.
The figure for `O=C(Cc1ccc(Cl)cc1)Nc1cccnc1` is 30.9%; for `O=C(O)c1ccc(Nc2cc(Cl)c3nonc3c2[N+](=O)[O-])cc1` it is 76%.
As for `O=C(O)c1ccccc1Nc1cc(Cl)c2nonc2c1[N+](=O)[O-]`, the inhibition is 71.1%.
